PubChem BioAssay
Where “and” joins values, the source holds several entries; their conditions need not be identical. Equal values may be shown once. Records with an inconclusive call do not appear. Calls of active or inactive are those of the source.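 Rule for the calls, unless noted: active = Her2 level under about 52% in both replicate screens, with viability over 70% of control (limit read from the data); inconclusive = Her2 under the limit in one screen only, or viability under 70%; inactive = Her2 level above the set limit.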

Tests used:
[1] = Her2 expression decrease, cell viability multiplex – SKBR3 breast tumor cells, AlphaScreen, ATP viability, primary screen (AID 461); conditions: SKBR3 Her2 protein level, 18-24 h, measured here: SKBR3 viability, ATP luminescence, at 10 µM;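 for Her2 level: lower value means less Her2 protein in the cells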;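 for viability: percent of carrier control wells set as 100% viability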
[2] = target: Receptor tyrosine-protein kinase erbB-2 (Homo sapiens) (UniProt P04626); assay: as above; conditions: 18-24 h, at 10 µM, stronger effect = lower value
[3] = reduced viability of SK-BR-3 breast cancer cells – cell-based, 24 h, human, pilot screen (AID 572;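 active = viability at or below 10% of carrier control in both of two separate runs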;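 note: compound exposure lasted between 18 and 24 h rather than exactly 24 h; 100% = carrier-treated control wells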); conditions: SK-BR-3 viability, CellTiter-Glo luminescence, at 10 µM, stronger effect = lower value
[4] = HUVEC growth inhibition – cell-based, human, primary screen (AID 575;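 active = viability at or below 30% in both replicate assays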;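 note: 100% = median of untreated cell wells with 0.1% DMSO on each plate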); conditions: HUVEC proliferation, CellTiter-Glo luminescence, 72 h; at 10 µM; stronger effect = lower value
[5] = H69AR cell proliferation blockers – human, duplicate replicates, primary screen (AID 580;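 active = viability at or under a set limit in both replicates, limit being median viability minus 3 SD, cut at about 48% in these data, passing the limit was not always enough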;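 note: 100% = mean luminescence of untreated wells and 0% = no signal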); conditions: H69AR lung tumor cells viability, ATP luminescence, 72 h; at 10 µM; stronger effect = lower value
[6] = MRP1 drug-resistance reversers in H69AR cells – cell-based, doxorubicin co-treatment, pilot screen (AID 601;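 active = viability loss from added drug above about 55%, and viability with drug at most 40%, in both replicates, limit read from the data, passing the limit was not always enough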); conditions: CellTiter-Glo, 72 h, at 10 µM; for differential viability (reversal): stronger effect = higher value
[7] = doxorubicin toxicity protection in MRP-1 cells – H69AR cells, CellTiter-Glo, duplicate, MRP-1 activator project, pilot screen (AID 807;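 active = viability increase at or above a cutoff of the median across tested compounds plus 3 SD, cut at about 8.5% in these data, passing the limit was not always enough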;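 note: compound pretreatment 18-22 h then 72 h combined with doxorubicin; 0% = doxorubicin alone and 100% = vehicle without doxorubicin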); conditions: H69AR viability with doxorubicin, CellTiter-Glo luminescence; at 10 µM; stronger effect = higher value
[8] = viability of HCT116 without oncogenic beta-catenin – human colon tumor cells, pilot screen (AID 823;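 active = cell viability at or below a set limit in both duplicate runs, the limit being the all-compound median minus 4 SD, cut at about 23% in these data, passing the limit was not always enough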;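 note: 0% = wells killed by 20 µM Hyamine and 100% = untreated DMSO cell wells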); conditions: HCT116 beta-catenin knockout viability, CellTiter-Glo, 60 h; at 10 µM; stronger effect = lower value
[9] = viability of PTEN-null HCT116 cells – cell-based, HCT116 clonal line, CellTiter-Glo, pilot screen (AID 824;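 active = viability at or below 27.92% in each of two runs, the all-compound median minus 4 SD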;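 note: 0% = 20 µM Hyamine control and 100% = vehicle cell control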); conditions: HCT116 PTEN-deleted viability, 60 h, at 10 µM, stronger effect = lower value
[10] = RAM pathway blockade in budding yeast – dse1pr::URA3 reporter, 5-FOA selection, pilot screen (AID 869;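 active = inhibition over a set limit, the all-compound mean plus 3 SD, in both replicate runs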;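 note: 0% = DMSO wells with no growth and 100% = 10 µM 1-NA-PP1 with full growth; RAM network block rescues cells from 5-FOA so hits raise OD615 growth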); conditions: S. cerevisiae dse1pr::URA3 5-FOA growth, OD615, 2 d; at 10 µM; stronger effect = higher value; strain carries analog-sensitive mutant Cbk1 kinase
[11] = RAM signaling pathway blockade in yeast – S. cerevisiae, Pdr1DBD-CYC8 efflux-inhibited sensitized strain, primary screen (AID 1298;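 active = RAM network inhibition above 8.4% in each of two replicates, 3 SD over the compound average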;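 note: 0% = DMSO untreated cells without growth and 100% = 10 µM 1-NA-PP1 full growth; higher means more yeast growth rescued from 5-FOA killing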); conditions: S. cerevisiae cbk1-as DSE1-URA3 strain, 5-FOA growth OD615, 2 d; at 50 µM; stronger effect = higher value
[12] = S. cerevisiae growth inhibition in restrictive medium, OD615, pilot screen, restrictive growth control, yeast lifespan reduction project (AID 706;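 active = growth inhibition above a set limit, 3 SD over mean compound inhibition, in both replicates, cut at about 43% in these data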;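 note: modified DeaD lifespan yeast strain shifted to restrictive glucose medium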); conditions: OD615, 48 h, at 10 µM, stronger effect = higher value
[13] = H69AR cells + 2 uM doxorubicin, measured here: viability with 2 uM doxorubicin, stronger effect = lower value
[14] = H69AR cells, compound alone cytotoxicity

Chain of Receptor tyrosine-protein kinase erbB-2 (Homo sapiens) (P04626 whole entry, looked up): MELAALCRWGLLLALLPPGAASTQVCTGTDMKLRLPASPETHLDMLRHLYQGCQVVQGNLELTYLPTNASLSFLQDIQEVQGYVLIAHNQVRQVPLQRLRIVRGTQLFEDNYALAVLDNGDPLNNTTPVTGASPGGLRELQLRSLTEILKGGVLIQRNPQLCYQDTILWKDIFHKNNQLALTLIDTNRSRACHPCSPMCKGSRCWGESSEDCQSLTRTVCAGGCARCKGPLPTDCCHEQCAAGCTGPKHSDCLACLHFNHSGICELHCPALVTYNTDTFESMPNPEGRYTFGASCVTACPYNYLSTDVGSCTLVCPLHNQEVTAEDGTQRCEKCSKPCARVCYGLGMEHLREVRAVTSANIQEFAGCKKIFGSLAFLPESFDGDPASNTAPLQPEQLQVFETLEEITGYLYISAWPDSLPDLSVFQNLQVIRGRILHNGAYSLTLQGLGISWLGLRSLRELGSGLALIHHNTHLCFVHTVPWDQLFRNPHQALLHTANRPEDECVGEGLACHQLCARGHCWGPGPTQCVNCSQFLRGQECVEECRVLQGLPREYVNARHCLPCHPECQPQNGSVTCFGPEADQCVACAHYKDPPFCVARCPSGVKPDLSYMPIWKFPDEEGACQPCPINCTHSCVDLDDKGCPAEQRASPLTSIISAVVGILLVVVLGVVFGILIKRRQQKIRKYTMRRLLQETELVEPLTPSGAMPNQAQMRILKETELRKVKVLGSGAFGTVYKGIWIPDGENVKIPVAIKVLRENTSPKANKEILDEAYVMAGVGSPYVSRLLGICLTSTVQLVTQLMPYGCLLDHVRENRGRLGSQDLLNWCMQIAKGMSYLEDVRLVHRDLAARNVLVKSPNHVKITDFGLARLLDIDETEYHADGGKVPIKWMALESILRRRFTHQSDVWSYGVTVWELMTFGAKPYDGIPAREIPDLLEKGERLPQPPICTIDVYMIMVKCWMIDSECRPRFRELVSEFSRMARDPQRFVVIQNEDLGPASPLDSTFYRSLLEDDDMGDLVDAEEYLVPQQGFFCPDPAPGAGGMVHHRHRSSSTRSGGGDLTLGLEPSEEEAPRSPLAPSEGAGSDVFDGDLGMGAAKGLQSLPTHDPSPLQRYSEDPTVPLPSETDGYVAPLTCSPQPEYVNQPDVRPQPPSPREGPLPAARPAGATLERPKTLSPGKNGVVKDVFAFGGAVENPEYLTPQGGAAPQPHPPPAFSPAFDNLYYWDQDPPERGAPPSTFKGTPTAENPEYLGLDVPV

## CCn1cc(C(=O)O)c(=O)c2cnc(N3CCNCC3)nc21
[1]
  viability: 108%
[2]
  Her2 level: 102% (inactive)
[3]
  viability: 108% (inactive)
[4]
  viability: 96.5% (inactive)
[5]
  viability: 107% (inactive)
[6]; H69AR cells + 2 uM doxorubicin
  differential viability (reversal): 16.4% (inactive)
[6]; [13]
  viability: 90.9%
[6]; [14]
  viability: 107%

## COc1ccc(/C=C(/C#N)c2cccnc2)cc1OC
[1]
  viability: 92%
[2]
  Her2 level: 97.5% (inactive)
[3]
  viability: 92% (inactive)
[4]
  viability: 96.9% (inactive)
[5]
  viability: 103% (inactive)
[6]; H69AR cells + 2 uM doxorubicin
  differential viability (reversal): 6.09% (inactive)
[6]; [13]
  viability: 96.7%
[6]; [14]
  viability: 103%

## CCCC(=O)O[C@]1(C(=O)COC(C)=O)CC[C@H]2[C@@H]3C[C@H](F)C4=CC(=O)C=C[C@]4(C)[C@@]3(F)[C@@H](O)C[C@@]21C
[1]
  viability: 95%
[2]
  Her2 level: 97.5% (inactive)
[3]
  viability: 95% (inactive)
[4]
  viability: 96.9% (inactive)
[5]
  viability: 95.6% (inactive)
[6]; H69AR cells + 2 uM doxorubicin
  differential viability (reversal): -8.84% (inactive)
[6]; [13]
  viability: 104%
[6]; [14]
  viability: 95.6%

## O=C(CSCc1ccco1)Nc1cc(C(F)(F)F)ccc1N1CCOCC1
[7]
  viability increase: -5.7% (inactive)
[8]
  viability: 63.4% (inactive)
[9]
  viability: 79.1% (inactive)
[10]
  inhibition: 1.91% (inactive)
[11]
  RAM network inhibition: 4.46% (inactive)

## O=C(O)Cc1cc(I)c(Oc2ccc(O)c(I)c2)c(I)c1
[1]
  viability: 89%
[2]
  Her2 level: 106% (inactive)
[3]
  viability: 89% (inactive)
[4]
  viability: 76% (inactive)
[5]
  viability: 96.3% (inactive)
[6]; H69AR cells + 2 uM doxorubicin
  differential viability (reversal): -4.12% (inactive)
[6]; [13]
  viability: 100%
[6]; [14]
  viability: 96.3%

## CN1Cc2c(N)cccc2C(c2ccccc2)C1 (stereo not given)
[1]
  viability: 81%
[2]
  Her2 level: 102% (inactive)
[3]
  viability: 81% (inactive)
[4]
  viability: 106% (inactive)
[5]
  viability: 102% (inactive)
[6]; H69AR cells + 2 uM doxorubicin
  differential viability (reversal): 5.5% (inactive)
[6]; [13]
  viability: 96.5%
[6]; [14]
  viability: 102%

## Cc1nc2ccccc2c2nc3ccccc3n12
[12]
  growth inhibition: 43.3% (active)
[7]
  viability increase: -0.65% (inactive)
[9]
  viability: 62.4% (inactive)
[10]
  inhibition: 3.25% (inactive)
[11]
  RAM network inhibition: 0.87% (inactive)

## COc1ccc(-c2n[nH]c(C(F)(F)F)c2-c2cc3ccccc3o2)c(O)c1
[7]
  viability increase: -7.49% (inactive)
[8]
  viability: 59.5% (inactive)
[9]
  viability: 55% (inactive)
[10]
  inhibition: -1.46% (inactive)
[11]
  RAM network inhibition: -1.35% (inactive)

## OCCN(CCO)c1nc(N2CCCCC2)c2nc(N(CCO)CCO)nc(N3CCCCC3)c2n1
[1]
  viability: 117%
[2]
  Her2 level: 94.5% (inactive)
[3]
  viability: 117% (inactive)
[4]
  viability: 79.6% (inactive)

## CC1CCc2cc(F)cc3c(=O)c(C(=O)O)cn1c23 (stereo not given)
[1]
  viability: 104%
[2]
  Her2 level: 100% (inactive)
[3]
  viability: 104% (inactive)
[4]
  viability: 98.5% (inactive)
[5]
  viability: 104% (inactive)
[6]; H69AR cells + 2 uM doxorubicin
  differential viability (reversal): 4.35% (inactive)
[6]; [13]
  viability: 99.2%
[6]; [14]
  viability: 104%

## COC(=O)CSCc1nc2ccccc2[nH]c1=O
[7]
  viability increase: -2.15% (inactive)
[8]
  viability: 101% (inactive)
[9]
  viability: 94.8% (inactive)
[10]
  inhibition: 0.08% (inactive)
[11]
  RAM network inhibition: 1.09% (inactive)

## Cc1cn([C@H]2C=C[C@@H](CO)O2)c(=O)[nH]c1=O
[1]
  viability: 94%
[2]
  Her2 level: 94.5% (inactive)
[3]
  viability: 94% (inactive)
[4]
  viability: 104% (inactive)
[5]
  viability: 109% (inactive)
[6]; H69AR cells + 2 uM doxorubicin
  differential viability (reversal): 22.8% (inactive)
[6]; [13]
  viability: 86.2%
[6]; [14]
  viability: 109%

## COc1ccc(NC(=O)CC2SC(=Nc3ccccc3)NC2=O)c(OC)c1 (stereo not given)
[7]
  viability increase: 2.03% (inactive)
[8]
  viability: 93.4% (inactive)
[9]
  viability: 92% (inactive)
[10]
  inhibition: 2.23% (inactive)
[11]
  RAM network inhibition: 7.78% (inactive)

## CC(=O)NS(=O)(=O)c1ccc(N)cc1
[1]
  viability: 118%
[2]
  Her2 level: 124% (inactive)
[3]
  viability: 118% (inactive)
[4]
  viability: 90% (inactive)
[5]
  viability: 102% (inactive)
[6]; H69AR cells + 2 uM doxorubicin
  differential viability (reversal): 6.32% (inactive)
[6]; [13]
  viability: 95.4%
[6]; [14]
  viability: 102%

## c1ccc2c(CC3=NCCN3)cccc2c1
[1]
  viability: 101%
[2]
  Her2 level: 99.5% (inactive)
[3]
  viability: 101% (inactive)
[4]
  viability: 91.7% (inactive)
[5]
  viability: 93.8% (inactive)
[6]; H69AR cells + 2 uM doxorubicin
  differential viability (reversal): 14.9% (inactive)
[6]; [13]
  viability: 78.9%
[6]; [14]
  viability: 93.8%

## COc1ccccc1N1CCN(C(CNC(=O)c2ccco2)c2cccnc2)CC1 (stereo not given)
[7]
  viability increase: -2.37% (inactive)
[8]
  viability: 85% (inactive)
[9]
  viability: 77% (inactive)
[10]
  inhibition: 2.23% (inactive)
[11]
  RAM network inhibition: -0.32% (inactive)

## c1cn2cc(-c3ccc4c(c3)OCO4)nc2s1
[7]
  viability increase: 1.35% (inactive)
[8]
  viability: 99.7% (inactive)
[9]
  viability: 90.7% (inactive)
[10]
  inhibition: 1.96% (inactive)
[11]
  RAM network inhibition: 0.64% (inactive)

## Cc1cccc(CN2CCN(C(c3ccccc3)c3ccc(Cl)cc3)CC2)c1 (stereo not given)
[1]
  viability: 83%
[2]
  Her2 level: 93.5% (inactive)
[3]
  viability: 83% (inactive)
[4]
  viability: 96.4% (inactive)
[5]
  viability: 96.8% (inactive)
[6]; H69AR cells + 2 uM doxorubicin
  differential viability (reversal): 1.06% (inactive)
[6]; [13]
  viability: 95.8%
[6]; [14]
  viability: 96.8%

## c1ccc(CN(CC2=NCCN2)c2ccccc2)cc1
[1]
  viability: 91.5% and 100%
[2]
  Her2 level: 114% (inactive) and 91.5% (inactive)
[3]
  viability: 91.5% (inactive) and 100% (inactive)
[4]
  viability: 94.1% (inactive) and 87.9% (inactive)
[5]
  viability: 93.2% (inactive) and 96.6% (inactive)
[6]; H69AR cells + 2 uM doxorubicin
  differential viability (reversal): 6.63% (inactive) and -1.34% (inactive)
[6]; [13]
  viability: 86.6% and 97.9%
[6]; [14]
  viability: 93.2% and 96.6%

## CC(C)Sc1nc(O)c(Cc2ccccc2)c(=O)[nH]1
[12]
  growth inhibition: -0.8% (inactive)
[7]
  viability increase: -0.54% (inactive)
[8]
  viability: 104% (inactive)
[10]
  inhibition: 2.81% (inactive)
[11]
  RAM network inhibition: 6.91% (inactive)

## CCCNCC(O)COc1ccccc1C(=O)CCc1ccccc1 (stereo not given)
[1]
  viability: 97%
[2]
  Her2 level: 100% (inactive)
[3]
  viability: 97% (inactive)
[4]
  viability: 97.2% (inactive)
[5]
  viability: 87.1% (inactive)
[6]; H69AR cells + 2 uM doxorubicin
  differential viability (reversal): 2.24% (inactive)
[6]; [13]
  viability: 84.8%
[6]; [14]
  viability: 87.1%
